From the supplement of paper PMC11732987, “Enantioselective OTUD7B fragment discovery through chemoproteomics screening and high-throughput optimisation” (Communications Chemistry, 2025)

Columns and labels:
Assay in all cases: log2 ratio of Biotin-Ahx-Ub-VS probe labelling (fragment/DMSO); higher = less target engagement (more negative = stronger competition), active = hit call of the paper (q ≤ 0.05, log2 ratio ≤ -1)
Conditions in all cases: compound concentration: 200 uM; treatment time: 3 h
[1] = biological target: T1, USP19 (UniProt O94966)
T1 sequence (whole entry): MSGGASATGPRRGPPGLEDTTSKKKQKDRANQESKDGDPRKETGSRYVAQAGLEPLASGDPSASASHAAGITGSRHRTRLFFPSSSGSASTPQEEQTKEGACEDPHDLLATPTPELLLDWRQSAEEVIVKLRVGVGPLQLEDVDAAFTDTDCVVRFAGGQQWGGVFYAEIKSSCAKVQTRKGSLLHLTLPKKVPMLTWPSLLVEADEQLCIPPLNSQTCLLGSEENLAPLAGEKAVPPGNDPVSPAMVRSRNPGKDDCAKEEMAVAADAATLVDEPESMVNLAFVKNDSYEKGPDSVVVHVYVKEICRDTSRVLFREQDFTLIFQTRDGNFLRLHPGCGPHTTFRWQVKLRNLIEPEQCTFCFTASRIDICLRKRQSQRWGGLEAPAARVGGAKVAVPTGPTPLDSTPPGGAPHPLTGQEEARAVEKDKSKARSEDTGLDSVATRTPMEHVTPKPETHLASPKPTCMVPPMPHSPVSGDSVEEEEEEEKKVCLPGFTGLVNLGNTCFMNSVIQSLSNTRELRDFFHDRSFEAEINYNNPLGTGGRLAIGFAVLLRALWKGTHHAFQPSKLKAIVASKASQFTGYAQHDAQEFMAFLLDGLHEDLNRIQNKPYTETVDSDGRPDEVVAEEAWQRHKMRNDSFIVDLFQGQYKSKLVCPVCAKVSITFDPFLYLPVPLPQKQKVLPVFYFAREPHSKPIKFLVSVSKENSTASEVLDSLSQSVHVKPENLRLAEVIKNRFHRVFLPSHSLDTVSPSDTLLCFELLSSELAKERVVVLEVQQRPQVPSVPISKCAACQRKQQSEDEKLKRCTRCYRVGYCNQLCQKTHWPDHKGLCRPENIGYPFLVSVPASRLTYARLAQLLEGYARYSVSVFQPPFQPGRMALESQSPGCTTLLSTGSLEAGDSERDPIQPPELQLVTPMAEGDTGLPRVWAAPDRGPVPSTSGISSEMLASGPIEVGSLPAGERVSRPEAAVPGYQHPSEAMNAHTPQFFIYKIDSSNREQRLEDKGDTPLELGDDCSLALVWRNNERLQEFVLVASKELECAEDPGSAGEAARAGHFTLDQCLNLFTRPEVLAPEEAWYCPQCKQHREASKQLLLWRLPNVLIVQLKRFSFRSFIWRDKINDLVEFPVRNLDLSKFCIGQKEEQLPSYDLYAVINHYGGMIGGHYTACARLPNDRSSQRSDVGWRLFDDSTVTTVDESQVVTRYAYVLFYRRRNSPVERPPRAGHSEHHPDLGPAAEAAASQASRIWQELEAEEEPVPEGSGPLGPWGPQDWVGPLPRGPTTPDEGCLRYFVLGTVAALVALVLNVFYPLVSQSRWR
How it was run: (§1)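 The table lists average log2 ratios of fragment over vehicle, from an unpaired t-test on global-median-normalised Spectronaut label-free quantities. Proteins with ≥2 unique peptides were used. Samples were HEK293T lysate (495 µg) treated in triplicate with fragment at 200 µM or vehicle for 3 h, then with Biotin-Ahx-Ub-VS (0.5 µM final) for 1 h, with labelled DUBs NeutrAvidin-enriched and run by diaPASEF LC-MS/MS.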

[2] = biological target: T2, USP22 (UniProt Q9UPT9)
T2 sequence (whole entry): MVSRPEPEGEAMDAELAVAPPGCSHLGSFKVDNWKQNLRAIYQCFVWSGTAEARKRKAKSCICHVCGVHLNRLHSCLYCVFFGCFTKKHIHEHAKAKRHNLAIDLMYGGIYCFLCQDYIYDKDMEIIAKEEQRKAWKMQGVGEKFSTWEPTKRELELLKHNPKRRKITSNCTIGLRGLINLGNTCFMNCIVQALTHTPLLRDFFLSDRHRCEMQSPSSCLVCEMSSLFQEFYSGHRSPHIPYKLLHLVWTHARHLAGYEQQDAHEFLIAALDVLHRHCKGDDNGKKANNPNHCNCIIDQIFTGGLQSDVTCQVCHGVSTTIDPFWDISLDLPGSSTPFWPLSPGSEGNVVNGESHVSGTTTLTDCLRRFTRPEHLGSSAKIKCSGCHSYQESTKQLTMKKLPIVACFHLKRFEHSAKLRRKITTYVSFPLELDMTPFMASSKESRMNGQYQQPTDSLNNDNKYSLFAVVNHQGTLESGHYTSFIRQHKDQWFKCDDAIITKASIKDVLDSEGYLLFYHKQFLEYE
How it was run: as §1

[3] = biological target: USP24 (UniProt Q9UPU5)
USP24, sequence (Q9UPU5 whole entry): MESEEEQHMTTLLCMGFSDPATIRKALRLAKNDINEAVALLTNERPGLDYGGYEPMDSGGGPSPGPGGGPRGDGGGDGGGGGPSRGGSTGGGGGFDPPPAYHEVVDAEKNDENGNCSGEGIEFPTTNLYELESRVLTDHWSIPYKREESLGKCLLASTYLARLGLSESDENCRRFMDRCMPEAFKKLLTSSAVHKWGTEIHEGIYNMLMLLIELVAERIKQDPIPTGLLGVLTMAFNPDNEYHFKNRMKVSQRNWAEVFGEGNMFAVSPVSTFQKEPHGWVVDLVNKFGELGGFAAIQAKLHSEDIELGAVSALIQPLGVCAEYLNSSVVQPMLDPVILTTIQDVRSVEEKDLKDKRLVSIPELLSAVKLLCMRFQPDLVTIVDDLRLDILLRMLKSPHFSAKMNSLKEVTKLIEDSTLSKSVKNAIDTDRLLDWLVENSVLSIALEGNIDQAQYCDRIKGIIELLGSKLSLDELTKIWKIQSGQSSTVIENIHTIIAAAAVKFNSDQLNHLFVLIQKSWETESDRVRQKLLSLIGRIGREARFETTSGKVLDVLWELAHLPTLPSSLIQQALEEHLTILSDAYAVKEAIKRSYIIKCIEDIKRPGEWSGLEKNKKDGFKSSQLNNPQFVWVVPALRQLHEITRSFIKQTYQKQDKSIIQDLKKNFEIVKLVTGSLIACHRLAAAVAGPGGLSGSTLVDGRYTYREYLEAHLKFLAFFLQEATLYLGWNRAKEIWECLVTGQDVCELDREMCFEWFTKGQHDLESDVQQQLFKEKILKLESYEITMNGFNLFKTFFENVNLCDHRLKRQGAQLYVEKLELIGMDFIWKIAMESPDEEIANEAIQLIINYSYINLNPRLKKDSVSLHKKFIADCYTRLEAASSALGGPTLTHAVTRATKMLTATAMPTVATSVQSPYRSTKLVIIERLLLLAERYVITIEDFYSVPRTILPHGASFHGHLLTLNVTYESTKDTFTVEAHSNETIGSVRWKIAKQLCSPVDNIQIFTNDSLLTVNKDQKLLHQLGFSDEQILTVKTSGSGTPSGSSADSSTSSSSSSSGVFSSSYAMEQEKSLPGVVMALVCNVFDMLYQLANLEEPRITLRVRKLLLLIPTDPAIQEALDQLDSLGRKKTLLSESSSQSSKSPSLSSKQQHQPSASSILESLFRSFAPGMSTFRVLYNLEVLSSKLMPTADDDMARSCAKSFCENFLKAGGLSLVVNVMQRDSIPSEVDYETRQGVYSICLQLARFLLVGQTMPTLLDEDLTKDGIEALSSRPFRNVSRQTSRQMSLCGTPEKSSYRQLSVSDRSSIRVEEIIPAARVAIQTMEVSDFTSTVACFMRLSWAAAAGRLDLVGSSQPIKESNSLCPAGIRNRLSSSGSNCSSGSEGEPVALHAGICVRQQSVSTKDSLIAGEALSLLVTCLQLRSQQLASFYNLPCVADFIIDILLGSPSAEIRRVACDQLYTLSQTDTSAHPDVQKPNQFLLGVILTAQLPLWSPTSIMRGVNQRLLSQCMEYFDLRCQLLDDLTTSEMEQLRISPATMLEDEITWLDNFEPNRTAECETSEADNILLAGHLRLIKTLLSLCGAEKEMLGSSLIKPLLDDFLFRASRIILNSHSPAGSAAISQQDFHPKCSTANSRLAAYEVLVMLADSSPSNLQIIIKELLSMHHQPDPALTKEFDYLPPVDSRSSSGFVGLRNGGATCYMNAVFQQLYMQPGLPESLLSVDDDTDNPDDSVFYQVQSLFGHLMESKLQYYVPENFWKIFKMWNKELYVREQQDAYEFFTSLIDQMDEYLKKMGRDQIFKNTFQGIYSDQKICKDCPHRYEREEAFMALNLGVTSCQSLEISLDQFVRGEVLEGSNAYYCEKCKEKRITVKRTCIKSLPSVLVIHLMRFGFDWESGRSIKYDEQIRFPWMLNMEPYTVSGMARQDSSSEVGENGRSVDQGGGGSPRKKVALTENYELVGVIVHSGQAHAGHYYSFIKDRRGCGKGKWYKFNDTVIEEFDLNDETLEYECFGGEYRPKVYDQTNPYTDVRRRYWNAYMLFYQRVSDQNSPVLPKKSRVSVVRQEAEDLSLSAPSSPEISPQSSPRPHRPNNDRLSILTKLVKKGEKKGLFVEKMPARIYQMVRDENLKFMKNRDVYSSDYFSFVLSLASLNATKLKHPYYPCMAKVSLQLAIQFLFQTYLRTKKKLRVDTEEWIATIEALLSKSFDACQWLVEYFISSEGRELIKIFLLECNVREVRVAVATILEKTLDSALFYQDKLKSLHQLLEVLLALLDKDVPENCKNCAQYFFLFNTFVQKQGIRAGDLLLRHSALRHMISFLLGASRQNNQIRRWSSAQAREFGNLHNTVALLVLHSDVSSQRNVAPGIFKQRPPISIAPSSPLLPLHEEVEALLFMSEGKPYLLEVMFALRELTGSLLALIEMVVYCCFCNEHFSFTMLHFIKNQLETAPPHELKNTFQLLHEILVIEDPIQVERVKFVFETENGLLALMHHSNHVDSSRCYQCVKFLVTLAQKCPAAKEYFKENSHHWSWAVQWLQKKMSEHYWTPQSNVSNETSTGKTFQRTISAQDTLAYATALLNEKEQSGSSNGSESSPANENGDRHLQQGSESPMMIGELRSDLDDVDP
How it was run: as §1

[4] = biological target: T3, USP25 (UniProt Q9UHP3)
T3 sequence (whole entry): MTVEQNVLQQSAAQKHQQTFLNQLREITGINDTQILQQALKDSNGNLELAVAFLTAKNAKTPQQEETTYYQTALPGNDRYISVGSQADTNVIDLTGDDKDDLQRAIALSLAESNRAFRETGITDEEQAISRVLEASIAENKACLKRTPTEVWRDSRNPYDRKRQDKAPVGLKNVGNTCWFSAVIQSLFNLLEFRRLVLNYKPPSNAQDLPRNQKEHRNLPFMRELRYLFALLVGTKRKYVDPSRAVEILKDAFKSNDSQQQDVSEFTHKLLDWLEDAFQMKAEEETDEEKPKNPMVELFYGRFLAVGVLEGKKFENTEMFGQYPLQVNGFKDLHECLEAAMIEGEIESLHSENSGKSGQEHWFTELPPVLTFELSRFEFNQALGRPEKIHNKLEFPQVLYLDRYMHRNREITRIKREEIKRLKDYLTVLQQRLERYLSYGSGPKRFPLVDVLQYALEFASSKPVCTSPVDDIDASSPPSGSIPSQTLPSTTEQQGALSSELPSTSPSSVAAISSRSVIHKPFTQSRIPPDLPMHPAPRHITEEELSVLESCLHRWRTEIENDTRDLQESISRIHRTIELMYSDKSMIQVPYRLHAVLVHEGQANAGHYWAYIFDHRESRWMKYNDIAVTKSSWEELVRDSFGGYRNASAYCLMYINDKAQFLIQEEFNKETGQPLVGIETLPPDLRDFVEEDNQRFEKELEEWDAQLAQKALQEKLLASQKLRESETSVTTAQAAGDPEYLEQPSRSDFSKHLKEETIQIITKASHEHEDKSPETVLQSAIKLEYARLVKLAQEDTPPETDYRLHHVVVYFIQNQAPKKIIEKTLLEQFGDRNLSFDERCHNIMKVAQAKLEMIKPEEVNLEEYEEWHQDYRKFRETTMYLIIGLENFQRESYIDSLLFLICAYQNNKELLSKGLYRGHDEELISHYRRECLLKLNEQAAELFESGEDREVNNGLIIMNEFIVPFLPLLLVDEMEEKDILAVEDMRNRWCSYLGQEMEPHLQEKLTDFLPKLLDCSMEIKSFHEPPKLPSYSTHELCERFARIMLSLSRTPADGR
How it was run: as §1

[5] = biological target: T4, USP28 (UniProt Q96RU2)
T4 sequence (whole entry): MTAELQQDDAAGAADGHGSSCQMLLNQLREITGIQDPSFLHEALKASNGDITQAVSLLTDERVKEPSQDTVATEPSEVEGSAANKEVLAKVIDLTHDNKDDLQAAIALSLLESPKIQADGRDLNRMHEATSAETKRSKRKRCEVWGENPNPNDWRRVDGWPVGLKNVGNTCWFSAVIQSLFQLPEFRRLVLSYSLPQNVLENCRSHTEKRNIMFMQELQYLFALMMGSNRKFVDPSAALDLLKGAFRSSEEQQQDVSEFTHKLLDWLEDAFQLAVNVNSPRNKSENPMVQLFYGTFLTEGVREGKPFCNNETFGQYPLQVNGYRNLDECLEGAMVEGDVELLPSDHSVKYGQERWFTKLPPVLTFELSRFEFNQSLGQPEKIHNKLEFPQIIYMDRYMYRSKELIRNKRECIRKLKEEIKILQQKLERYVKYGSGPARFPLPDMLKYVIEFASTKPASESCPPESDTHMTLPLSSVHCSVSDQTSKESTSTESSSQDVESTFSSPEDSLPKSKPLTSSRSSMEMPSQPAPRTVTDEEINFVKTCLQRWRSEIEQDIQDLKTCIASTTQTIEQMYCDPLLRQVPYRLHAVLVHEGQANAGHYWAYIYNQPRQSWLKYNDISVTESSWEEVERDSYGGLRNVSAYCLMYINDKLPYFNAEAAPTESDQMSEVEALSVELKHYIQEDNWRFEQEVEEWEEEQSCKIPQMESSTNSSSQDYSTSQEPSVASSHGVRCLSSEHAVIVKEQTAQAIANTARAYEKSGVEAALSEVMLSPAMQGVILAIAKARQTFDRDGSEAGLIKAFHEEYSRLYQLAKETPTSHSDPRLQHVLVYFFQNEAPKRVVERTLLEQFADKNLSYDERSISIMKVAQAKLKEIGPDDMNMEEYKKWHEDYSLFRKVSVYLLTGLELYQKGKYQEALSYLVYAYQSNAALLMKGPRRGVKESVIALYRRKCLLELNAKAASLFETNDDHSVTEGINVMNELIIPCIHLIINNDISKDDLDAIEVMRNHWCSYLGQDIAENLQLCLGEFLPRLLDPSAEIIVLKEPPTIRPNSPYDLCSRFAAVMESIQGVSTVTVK
How it was run: as §1

Measured: log2 ratio of Biotin-Ahx-Ub-VS probe labelling

CC(NC(=O)CCl)c1noc(Cc2ccccc2)n1 (stereo not given)
inactive: [1] -0.307 | [2] -0.322 | [3] -0.498 | [4] -0.593 | [5] -0.789
